# Results filed as inconclusive are left out. A call without a number means that no potency is given here. Activity calls are given as the source filed them. The call rests on the fitted dose curve; in most records, active means well fitted inhibition curve with a large enough effect in the signal ratio in the repeat runs (not every such curve was filed as active); inconclusive means weak or mixed curves, or effect the other way; inactive means flat fitted curve, though single readings scatter; the % refers to the signal ratio.
# Experiment: cAMP Responsive Elements (CRE) small molecule antagonists, cell-based qHTS assay (AID 1963591)
# Details: CRE-bla HEK293T, beta-lactamase FRET ratio; series mostly up to 92.4 µM; activity change, negative = inhibition: at the top concentration
# Method in brief: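 First, CRE-bla HEK293T cells settled 18 h at 37 C. Next, compound and 0.25 uM final NKH477 were applied for 3 h. Last, LiveBLAzer B/G substrate was loaded for 2 h at room temperature.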
Compound,Potency,"activity change, negative = inhibition"
CC(C)c1ccc(OP(=O)(Oc2ccc(C(C)C)cc2)Oc2ccc(C(C)C)cc2)cc1,inactive,
Clc1cccc(Cl)c1,inactive,
ClC(Cl)c1ccccc1,inactive,
O=P(OCC(Br)CBr)(OCC(Br)CBr)OCC(Br)CBr (stereo not drawn),,-1.25% (inactive)
Clc1cccc(C(Cl)(Cl)Cl)n1,inactive,
COP(=O)(NC(C)=O)SC (stereo not drawn),inactive,
CC(C)N1C(=O)c2ccccc2NS1(=O)=O,inactive,
CCCCn1cc[n+](C)c1,inactive,
COP(=O)(OC)OC,inactive,
CCN(CC)C(=O)/C(Cl)=C(\C)OP(=O)(OC)OC,inactive,
O=C(NC(=O)c1ccccc1Cl)Nc1ccc(OC(F)(F)F)cc1,,0.955% (inactive)
c1ccc(C2CO2)cc1 (stereo not drawn),inactive,
ClCCOCCCl,inactive,
Oc1cccc2cccnc12,,-0.199% [at 42.4 µM] (inactive)
CC(O)CCO (stereo not drawn),inactive,
CCCCON=O,,-1.5% (inactive)
CCOP(=S)(OCC)Oc1ccc([N+](=O)[O-])cc1,inactive,
C=CC(Cl)CCl (stereo not drawn),inactive,
CN(CCCC(=O)c1cccnc1)N=O,,-3.05% (inactive)
Nc1ccc(Cl)cc1N,,-11.3% (inactive)
Cc1ccc(N)c(C)c1,inactive,
C[C@H]1O[C@H](OC2[C@@H](O)[C@@H](O)C(O)[C@H](O)[C@H]2O)[C@@H](N)C[C@@H]1N=C(N)C(=O)O (stereo partly drawn),,2.98% (inactive)
CCCCC(CC)C(=O)Cl (stereo not drawn),inactive,
O=C(CCl)c1ccc(Cl)cc1Cl,inactive,
O=P(Oc1ccccc1)(Oc1ccccc1)Oc1ccccc1,inactive,
CCCCCCCCCCCCn1cc[n+](C)c1,,-3.32% (inactive)
Nc1cccc2ccccc12,inactive,
Cc1[nH]c(=O)n(C(C)(C)C)c(=O)c1Cl,inactive,

# From PubChem BioAssay (Tox21)
